{
  "source": "PubChem BioAssay (Tox21)",
  "note": "Where “and” joins values, the source holds several entries; their conditions need not be identical. Equal entries are not always repeated. Records with an inconclusive call do not appear. A call without a number means that no potency is given here. Calls of active or inactive are those of the source. The call rests on the fitted dose curve; in most records, active means well fitted cell-killing curve with a large enough effect in the repeat runs; inconclusive means weak or mixed curves, or effect the other way; inactive means flat fitted curve, though single readings scatter. Potency means the concentration at half of the fitted maximal effect.",
  "data": [
    {"assay": "cAMP Responsive Elements (CRE) small molecule antagonists, cell-based qHTS assay: qHTS cell viability counter screen (AID 2060913); further: nearly all actives have a fitted effect of over 40% in size", "conditions": "CRE-bla HEK293T viability, CellTiter-Glo luminescence, 5 h; series mostly up to 92.4 µM", "summary_of_the_method": "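CRE-bla HEK293T cells were seeded in assay medium with 10% dialyzed FBS, incubated 18 hrs at 37 C, then exposed to compounds plus 0.25 uM final NKH477 for 3 hrs. Viability was read by CellTiter-Glo luminescence after 30 min, in the same wells.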", "values": [
      {"smiles": "CO[C@@]12[C@H](COC(N)=O)C3=C(C(=O)C(C)=C(N)C3=O)N1C[C@@H]1N[C@@H]12", "Potency": "inactive"},
      {"smiles": "O=NN(CCCl)C(=O)NC1CCCCC1", "Potency": "inactive"},
      {"smiles": "CN(C)C(=O)C1(N2CCCCC2)CCN(CC[C@@]2(c3ccc(Cl)c(Cl)c3)CN(C(=O)c3ccccc3)CCO2)CC1", "Potency": "64.1 µM (active)"},
      {"smiles": "C=CCOCC(CC)(CO)COCC=C", "Potency": "inactive"},
      {"smiles": "CC=O", "Potency": "63.9 µM (active)"},
      {"smiles": "CN(C)CCCOc1nn(Cc2ccccc2)c2ccccc12", "Potency": "inactive"},
      {"smiles": "CCCC[P+](C)(CCCC)CCCC", "Potency": "inactive"},
      {"smiles": "CCN(CC)c1ccc(C=O)c(O)c1", "Potency": "inactive"},
      {"smiles": "Cn1c(N)nc2nc[nH]c2c1=O", "Potency": "inactive"},
      {"smiles": "COc1ccc2nc(S(=O)Cc3ncc(C)c(OC)c3C)[nH]c2c1", "note": "(stereo not given)", "Potency": "inactive"},
      {"smiles": "CCCCCC/C=C/C=O", "Potency": "inactive"},
      {"smiles": "CCOC(=O)[C@H](CCc1ccccc1)N[C@@H](C)C(=O)N1[C@H](C(=O)O)C[C@@H]2CCC[C@@H]21", "Potency": "inactive"},
      {"smiles": "CNCc1ccc(NC(=O)c2c[nH]c3c2C(=O)CCC3)cc1", "Potency": "inactive"},
      {"smiles": "CC(C)(C)c1ccc(C(=O)CCCN2CCC(OC(c3ccccc3)c3ccccc3)CC2)cc1", "Potency": "inactive"},
      {"smiles": "CCOC(=O)CC(O)(CC(=O)OCC)C(=O)OCC", "Potency": "inactive"},
      {"smiles": "CC(=O)OCC(=O)[C@@]1(O)CC[C@H]2[C@@H]3CCC4=CC(=O)C=C[C@]4(C)[C@H]3[C@@H](O)C[C@@]21C", "Potency": "inactive"},
      {"smiles": "CC(C)c1nc(CN(C)C(=O)N[C@H](C(=O)N[C@@H](Cc2ccccc2)C[C@H](O)[C@H](Cc2ccccc2)NC(=O)OCc2cncs2)C(C)C)cs1", "Potency": "inactive"},
      {"smiles": "CC(C)(C)c1ccc(O)c(C(C)(C)C)c1", "Potency": "48.6 µM (active)"},
      {"smiles": "CNC(=O)NC", "Potency": "inactive"},
      {"smiles": "O=C(C1CCCCC1)N1CC(=O)N2CCCc3ccccc3C2C1", "note": "(stereo not given)", "Potency": "inactive"},
      {"smiles": "O=C(O)c1ccncc1", "Potency": "inactive"},
      {"smiles": "C1=COCCC1", "Potency": "inactive"},
      {"smiles": "CN1CCN(C2=Nc3cc(F)ccc3Cc3ccccc32)CC1", "Potency": "inactive"},
      {"smiles": "O=C1c2c(O)ccc([N+](=O)[O-])c2C(=O)c2c([N+](=O)[O-])ccc(O)c21", "Potency": "27.1 µM (active)"},
      {"smiles": "COc1ccc(Br)c(C)c1", "Potency": "inactive"},
      {"smiles": "CC(COc1ccc(C(C)(C)C)cc1)OS(=O)OCCCl", "note": "(stereo not given)", "Potency": "inactive"},
      {"smiles": "COC(=O)c1ccc(C(=O)OC)cc1", "Potency": "inactive"},
      {"smiles": "O=C(NCCc1c[nH]c2ccccc12)c1cccnc1", "Potency": "inactive"},
      {"smiles": "CCCC/C=C/C=C\\C=O", "Potency": "inactive"},
      {"smiles": "O=c1c2ccccc2nnn1CCl", "Potency": "inactive"},
      {"smiles": "CCCCC(=O)O[C@]1(C(=O)CO)CC[C@H]2[C@@H]3CCC4=CC(=O)CC[C@]4(C)[C@H]3[C@@H](O)C[C@@]21C", "Potency": "inactive"},
      {"smiles": "CN(C)c1ccc(C(=C2C=CC(=[N+](C)C)C=C2)c2ccccc2)cc1", "Potency": "15.4 µM (active) and 11.9 µM (active) and 10.6 µM (active)"},
      {"smiles": "O=C(c1ccco1)N1CCNCC1", "Potency": "inactive"},
      {"smiles": "O=c1[nH]sc2cc(Cl)ccc12", "Potency": "inactive"},
      {"smiles": "COc1ccc(N)c(OC)c1", "Potency": "inactive"},
      {"smiles": "Cc1cc2nc3ccc(=[N+](C)C)cc-3sc2cc1N", "Potency": "inactive"},
      {"smiles": "COc1cc(NS(=O)(=O)c2ccc(N)cc2)nc(OC)n1", "Potency": "inactive"},
      {"smiles": "Cc1ccc2c(c1[N+](=O)[O-])C(=O)c1ccccc1C2=O", "Potency": "inactive"},
      {"smiles": "CC(C)(C)C1CCC(CC2=C(O)c3ccccc3C(=O)C2=O)CC1", "note": "(stereo not given)", "Potency": "inactive"},
      {"smiles": "CCCCCCCC(=O)OCCCCCC", "Potency": "inactive"}
    ]}
  ]
}
